This passage reports cytotoxicity call results from the antibiotic and cytotoxicity screens of Wong et al. (2023).

About 1,500 (3.8%) of roughly 39,000 compounds were called active. The sample as a whole holds a higher share of actives than the screen did.

The test has as its system HSkMC (human skeletal muscle cells). The test is described as follows: cytotoxicity call (relative viability < 0.9). The conditions noted are these: 10 µM.
Consider `C[C@H](CO)N1C[C@H](C)[C@H](CN(C)C(=O)Nc2cccc3ccccc23)OCCCC[C@H](C)Oc2ccc(NC(=O)Nc3ccc(C(F)(F)F)cc3)cc2C1=O`, for which the cytotoxicity call was “inactive”. The value for `C[C@H](CO)N1C[C@H](C)[C@@H](CN(C)C(=O)Nc2cc(F)ccc2F)Oc2cc(/C=C/c3ccccc3)ccc2S1(=O)=O` was “inactive”; that for `C[C@@H]1CN([C@@H](C)CO)C(=O)c2cccc(NS(=O)(=O)c3cn(C)cn3)c2O[C@H]1CN(C)C(=O)Nc1ccccc1` was “inactive”; that for `C[C@@H]1CN([C@H](C)CO)C(=O)Cc2cc(NC(=O)Nc3ccc(F)cc3)ccc2O[C@H]1CN(C)Cc1ccc(Oc2ccccc2)cc1` was “active”. Regarding `C[C@H]1CN([C@@H](C)CO)C(=O)Cc2cc(NC(=O)Cc3cn(C)c4ccccc34)ccc2O[C@@H]1CN(C)Cc1ccc(Oc2ccccc2)cc1`, the cytotoxicity call was “inactive”.

Consider `C[C@H](CO)N1C[C@H](C)[C@@H](CN(C)CC2CC2)OCCCC[C@H](C)Oc2ccc(NC(=O)Nc3cccc4ccccc34)cc2C1=O`, for which the cytotoxicity call was “inactive”. `Cc1ccc(S(=O)(=O)N(c2cccc(-n3cc(CCC(=O)NO)nn3)c2)S(=O)(=O)c2ccc(C)cc2)cc1`: the cytotoxicity call is “active”.

With `Cc1ccccc1[C@@H](c1ncccc1C)N(C)C(=O)C1CCN(CCOc2ccc(Cl)cc2Cl)CC1`, the cytotoxicity call is “active”. Regarding `C[C@H]1CN([C@@H](C)CO)C(=O)Cc2cc(NC(=O)Nc3ccccc3)ccc2O[C@H]1CN(C)Cc1ccc(C(F)(F)F)cc1`, the cytotoxicity call was “active”. Turning to `C[C@H](CO)N1C[C@H](C)[C@@H](CN(C)C(=O)c2ccncc2)OCCCC[C@H](C)Oc2ccc(NS(C)(=O)=O)cc2C1=O`, the cytotoxicity call was “inactive”.

In the case of `C[C@H]1CN([C@@H](C)CO)C(=O)Cc2cc(NC(=O)Cc3ccccc3)ccc2O[C@H]1CN(C)C(=O)Nc1cccc2ccccc12`, the cytotoxicity call was “inactive”. In the case of `COc1ccc(NC(=O)Nc2ccc3c(c2)CC(=O)N([C@@H](C)CO)C[C@H](C)[C@@H](CN(C)Cc2ccc(C(F)(F)F)cc2)O3)cc1` it was “inactive”; in that of `C[C@H](CO)N1C[C@H](C)[C@H](CN(C)Cc2ccccc2)OCCCC[C@H](C)Oc2ccc(NC(=O)Nc3cccc4ccccc34)cc2C1=O`, “inactive”.

With `C[C@@H]1CCCCO[C@H](CN(C)Cc2ccc3c(c2)OCO3)[C@H](C)CN([C@@H](C)CO)C(=O)c2cc(NC(=O)Nc3ccc4c(c3)OCO4)ccc2O1`, the cytotoxicity call is “active”. For the molecule `CCN1C(=O)[C@H]2[C@H]3[C@H](O)[C@H](O)C/C(=N\OC[C@@H](O)COCc4ccco4)[C@@H]3CC[C@H]2C1=O`, the cytotoxicity call is “inactive”.

Take `CC1NC(=O)C2CCCN2C(=O)C(CC(N)=O)NC(=O)C2CSSCC(N)C(=O)NC3CSSCC(NC1=O)C(=O)NC(C(C)O)C(=O)NCC(=O)NC(C(=O)NC(Cc1ccc(O)cc1)C(=O)O)CSSCC(NC(=O)C(Cc1ccc(O)cc1)NC(=O)C(CCC(=O)O)NC3=O)C(=O)N2` (stereo unspecified): the cytotoxicity call was “inactive”. In the case of `Cc1nnc(=O)[nH]c1NNc1ccccc1` it was “inactive”; in that of `C[C@@H]1CN([C@@H](C)CO)C(=O)Cc2cc(NC(=O)Nc3ccc(F)cc3)ccc2O[C@@H]1CN(C)C(=O)Nc1cccc2ccccc12`, “inactive”; in that of `C[C@@H]1CN([C@@H](C)CO)C(=O)c2cc(NS(=O)(=O)c3ccccc3)ccc2O[C@H]1CN(C)Cc1ccc(Oc2ccccc2)cc1`, “inactive”. Turning to `C[C@@H]1CCCCO[C@@H](CN(C)C(=O)Nc2ccccc2)[C@H](C)CN([C@H](C)CO)C(=O)c2cc(NC(=O)CCC(F)(F)F)ccc2O1`, the cytotoxicity call is “inactive”. In the case of `C[C@@H]1CN([C@@H](C)CO)C(=O)c2ccccc2-c2ccccc2CO[C@H]1CN(C)C(=O)Nc1ccc(F)cc1` it was “inactive”; in that of `Cc1noc(C)c1S(=O)(=O)Nc1ccc2c(c1)C(=O)N([C@@H](C)CO)C[C@H](C)[C@@H](CN(C)Cc1ccc(Oc3ccccc3)cc1)O2`, “inactive”; in that of `C[C@@H]1CN([C@H](C)CO)C(=O)c2cccc(NC(=O)C3CC3)c2O[C@H]1CN(C)S(=O)(=O)c1cn(C)cn1`, “inactive”. For `COc1ccc(CN(C)C[C@H]2OCCCC[C@@H](C)Oc3ccc(NS(=O)(=O)c4ccc(OC)cc4)cc3C(=O)N([C@H](C)CO)C[C@H]2C)cc1`, the cytotoxicity call was “inactive”. In the case of `C[C@@H]1CN([C@H](C)CO)C(=O)Cc2cc(NC(=O)c3ccncc3)ccc2O[C@@H]1CN(C)Cc1ccc(C(=O)O)cc1` it was “inactive”. In the case of `COc1cc(Nc2ncc(F)c(Nc3ccc4c(n3)N(COP(=O)(O)O)C(=O)C(C)(C)O4)n2)cc(OC)c1OC` it was “active”; in that of `COc1ccc(NC(=O)Nc2ccc3c(c2)C(=O)N([C@H](C)CO)C[C@H](C)[C@@H](CN(C)Cc2ccc(Oc4ccccc4)cc2)O3)cc1`, “inactive”. Consider `CCN(CC)[C@H]1CCS(=O)(=O)C1`, for which the cytotoxicity call is “inactive”.

As for `CN(C)CCCC1(c2ccc(F)cc2)OCc2cc(C#N)ccc21.O=C(O)C(=O)O` (stereo unspecified), the cytotoxicity call is “inactive”.

For the molecule `CC(C)NC(=O)N(C)C[C@@H]1OCCCC[C@H](C)Oc2ccc(NC(=O)Nc3ccc(F)cc3)cc2C(=O)N([C@H](C)CO)C[C@@H]1C`, the cytotoxicity call was “inactive”. In the case of `Cn1cc(-c2[nH]c3cc(NC(=O)[C@H](N)C4CCCCC4)cc4c3c2C=NNC4=O)cn1`, the cytotoxicity call is “active”. The value for `COC1C=COC2(C)Oc3c(C)c(O)c4c(O)c(c(C=NN5CCN(C6CCCC6)CC5)c(O)c4c3C2=O)NC(=O)C(C)=CC=CC(C)C(O)C(C)C(O)C(C)C(OC(C)=O)C1C` (stereo unspecified) was “inactive”. In the case of `C[C@@H]1CN([C@H](C)CO)C(=O)Cc2cc(NS(=O)(=O)c3cn(C)cn3)ccc2O[C@@H]1CN(C)S(=O)(=O)c1ccc(F)cc1` it was “inactive”.

Consider `C[C@H]1CN([C@@H](C)CO)C(=O)c2c(c3ccccc3n2C)-c2ccccc2CO[C@@H]1CN(C)C(=O)Nc1cccc(C(F)(F)F)c1`, for which the cytotoxicity call was “inactive”. The value for `CN1CCN(C(=O)C[C@@H]2CC[C@@H]3[C@H](COc4ccc(NC(=O)c5cscn5)cc4C(=O)N3C)O2)CC1` was “inactive”. The value for `Cc1ccc(S(=O)(=O)Nc2ccc3c(c2)CC(=O)N([C@@H](C)CO)C[C@@H](C)[C@H](CN(C)Cc2ccc(Cl)c(Cl)c2)O3)cc1` was “inactive”. In the case of `COCCCNC(=O)[C@@]1(Sc2ccc(C)cc2)CC(=O)N(Cc2ccccc2Cl)[C@@H]1c1ccc(CO)cc1` it was “inactive”; in that of `COc1ccc(CN(C)C[C@H]2Oc3ccc(NC(=O)C4CC4)cc3CC(=O)N([C@@H](C)CO)C[C@H]2C)cc1`, “inactive”; in that of `CN(C)C(=O)C[C@H]1CC[C@@H]2[C@@H](COc3ccc(NS(=O)(=O)c4cccc(F)c4)cc3C(=O)N2C)O1`, “inactive”. `CO[C@H]1CN(C)C(=O)c2cc(NC(=O)NC3CCCCC3)ccc2OC[C@@H](C)N(CCc2ccccc2)C[C@@H]1C`: the cytotoxicity call is “active”. The value for `C[C@H]1CN([C@@H](C)CO)C(=O)c2cccc(NC(=O)Nc3ccccc3)c2O[C@@H]1CN(C)Cc1ccc(Cl)c(Cl)c1` was “active”; that for `COc1ccc(CN(C)C[C@H]2OCCCC[C@H](C)Oc3ccc(NC(=O)Cc4ccccc4)cc3C(=O)N([C@@H](C)CO)C[C@H]2C)cc1` was “inactive”; that for `C=CCC[C@@H](Cc1ccc(F)cc1)C(=O)OC[C@@H](Cc1c[nH]c2ccccc12)NC(=O)[C@@H](CC=C)CC(=O)N(CCO)Cc1ccccc1` was “active”.

Regarding `Cc1nc(C)n(C(=O)N2CCOCC2)n1`, the cytotoxicity call is “inactive”. For the molecule `COc1ccc2c3c([nH]c2c1)[C@H](CO)N(C[C@]13CN(C)C1)C(=O)CN1CCOCC1`, the cytotoxicity call is “inactive”. In the case of `C[C@@H]1CCCCO[C@H](CN(C)Cc2ccc(Cl)c(Cl)c2)[C@@H](C)CN([C@@H](C)CO)C(=O)c2cc(NC(=O)C3CCCCC3)ccc2O1` it was “active”; in that of `COc1ccc(CN(C)C[C@H]2OCCCC[C@@H](C)Oc3ccc(NC(=O)Nc4ccc(C(F)(F)F)cc4)cc3C(=O)N([C@H](C)CO)C[C@H]2C)cc1`, “active”; in that of `COc1ccc(-c2ccccc2)cc1NC(=O)c1ccc2nc(C)c(N(C)C(=O)CCc3ccccc3)n2c1`, “inactive”. As to `Cc1ccc(S(=O)(=O)Nc2ccc3c(c2)CC(=O)N([C@@H](C)CO)C[C@H](C)[C@H](CN(C)Cc2ccc(Cl)c(Cl)c2)O3)cc1`, the cytotoxicity call is “active”.

Turning to `O=C1[C@H]2C=NN[C@@H]2C(=O)N1Cc1ccccc1`, the cytotoxicity call is “inactive”. The value for `Cc1noc(C)c1S(=O)(=O)Nc1ccc2c(c1)C(=O)N([C@H](C)CO)C[C@@H](C)[C@H](CN(C)S(=O)(=O)c1cn(C)cn1)O2` was “inactive”; that for `O=C(Nc1cccnc1)c1nc2ncccn2n1` was “inactive”. The value for `COc1ccc(S(=O)(=O)Nc2ccc3c(c2)C(=O)N([C@H](C)CO)C[C@H](C)[C@@H](CN(C)S(=O)(=O)c2ccc(OC)cc2)O3)cc1` was “inactive”. Take `CCCCc1oc2ccccc2c1C(=O)c1cc(I)c(OCCN(CC)CC)c(I)c1.Cl`: the cytotoxicity call was “inactive”. As for `C[C@@H]1CN([C@@H](C)CO)C(=O)c2cc(-c3cccnc3)cnc2O[C@@H]1CN(C)Cc1ccc(-c2ccccc2)cc1`, the cytotoxicity call is “inactive”. In the case of `C[C@H]1CN([C@@H](C)CO)C(=O)c2cc(C#Cc3ccccn3)cnc2O[C@@H]1CN(C)C(=O)c1cnccn1` it was “inactive”. In the case of `C[C@@H]1CN([C@H](C)CO)C(=O)c2cc(Br)cnc2O[C@H]1CN(C)S(=O)(=O)c1ccc(F)cc1`, the cytotoxicity call is “inactive”. For `C[C@H]1CN([C@@H](C)CO)C(=O)c2cc(C#Cc3ccccn3)cnc2O[C@H]1CN(C)C(=O)CCN1CCCCC1`, the cytotoxicity call is “inactive”.

Consider `C[C@@H]1CCCCO[C@H](CN(C)C(=O)Cc2ccccc2)[C@H](C)CN([C@@H](C)CO)C(=O)c2cc(NS(=O)(=O)c3cccs3)ccc2O1`, for which the cytotoxicity call was “inactive”.

`NC[C@](O)(c1cccs1)C1CC1`: the cytotoxicity call is “inactive”. For `C[C@@H]1CN([C@@H](C)CO)C(=O)c2cc(NS(=O)(=O)c3ccc(Cl)cc3)ccc2O[C@@H]1CN(C)Cc1ccc(Cl)c(Cl)c1`, the cytotoxicity call is “active”.
